Screens (PubChem)
Sampled rows, rich in hits. Any-hit rate of the full collection: about 6.7%.
C diff growth: C. difficile growth inhibition; Clostridium difficile clinical isolate growth, OD600, 24 h; stronger effect = lower value; growth activity, negative = inhibition, % at 16 µg/mL (by protocol); 0.25% of 86,000 active;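 active means mean growth activity at or below -80% and every replicate also at or below -80%; inconclusive means mean at or below -80% but some replicate above -80%; inactive means mean growth activity above -80%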;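 further: 0% = DMSO wells and -100% = levofloxacin 16 µg/mL wells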
T cruzi growth-1: T. cruzi proliferation inhibition; T. cruzi beta-gal in NIH3T3, GalScreen luminescence, 90 h; inhibition, % at 8.34 µM; 5.9% of 77,000 active;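 active means mean inhibition above about 93%, with at least 55% of replicates each passing it, limit read from the data, passing the limit was not always enough; inconclusive means only one of those two conditions holds; inactive means neither condition holds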
Pf Dd2 inh: blocks growth of Plasmodium falciparum Dd2 parasites | P. falciparum Dd2 growth, SYBR Green, 72 h; stronger effect = lower value | activity change, % at 10 µM | 2.3% of 94,000 active | AID 1159554; in the data active means activity change below about -80%; inconclusive means no clear call, values can overlap the other calls
T cruzi growth-2: inhibitors of T. cruzi proliferation; 72% of 5,600 active; shares compounds with T cruzi growth-1; inhibition, % at 8.35 µM; T. cruzi beta-gal in NIH3T3, GalScreen luminescence, 90 h;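 active means mean replicate inhibition above about 95% and at least 55% of replicates individually reaching it, limit read from the data; inconclusive means only one of the two criteria is met; inactive means neither criterion is met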
T cruzi growth-3: blocks T. cruzi growth in NIH3T3 host cells; shares compounds with T cruzi growth-1; T. cruzi beta-gal in NIH3T3, GalScreen luminescence, 90 h; inhibition, % at 2.09 µM; 21% of 5,600 active; AID 651740;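 active means mean inhibition above about 95%, with at least 55% of replicates also reaching it, limit read from the data; inconclusive means meets just one of the two conditions; inactive means meets neither condition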;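 further: plate controls were neutral control median for no effect and positive control median for full effect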
NIH3T3 tox: NIH/3T3 (mouse) viability loss. AID 651742. NIH/3T3 viability, CellTiter-Glo ATP luminescence, 90 h. shares compounds with T cruzi growth-1. cytotoxicity (signal decrease), % at 8.35 µM. 14% of 5,600 active;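 active means mean signal decrease across replicates above about 35% based on untreated-well scatter, with enough replicates individually passing, limit read from the data; inconclusive means no rule stated though some were filed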;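 further: 0% = median of neutral control wells and 100% = median of positive control wells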
NIH3T3 tox 2: cytotoxicity in mouse NIH/3T3 fibroblasts. shares compounds with T cruzi growth-1. NIH/3T3 viability, CellTiter-Glo ATP luminescence, 90 h. inhibition, % at 24.9 µM. 56% of 5,600 active;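 active means mean loss of cell viability signal at or above a set limit, and enough replicates individually reaching it; inconclusive means meets only the mean limit or only the replicate share; inactive means meets neither condition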;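 further: 0% = median of neutral control wells and 100% = median of positive control wells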
Active calls of the source: *; ? = inconclusive; . = not tested or not shown.

SMILES	C diff growth	T cruzi growth-1	Pf Dd2 inh	T cruzi growth-2	T cruzi growth-3	NIH3T3 tox	NIH3T3 tox 2
O=C(C[C@H]1C[C@@H]2c3cc(NC(=O)CC4CC4)ccc3O[C@@H]2[C@H](CO)O1)NCc1ccc(-c2ccccc2)cc1	0	104*	-19	112*	56	11	-3
COc1ccc(CN2C[C@@H](C)[C@H](OC)CN(C)C(=O)c3ccc(NC(=O)c4nc5ccccc5s4)cc3OC[C@@H]2C)cc1	5	102*	-70	115*	79	-3	-38
C[C@@H]1CN([C@@H](C)CO)C(=O)c2cc(NS(=O)(=O)c3ccc(F)cc3)ccc2O[C@@H](C)CCCCO[C@H]1CN(C)C(=O)Nc1cccc2ccccc12	-8	100*	-86*	108*	33	-21	-16
C[C@H](O)C#Cc1cnc2c(c1)C(=O)N([C@H](C)CO)C[C@@H](C)[C@H](CN(C)C(=O)c1ccccc1F)O2	1	-21	.	.	.	.	.
Cc1ccc(S(=O)(=O)N2C[C@@H](O)COC[C@H]3O[C@@H](CC(=O)N[C@@H]4CCN(Cc5ccccc5)C4)CC[C@@H]32)cc1	.	98*	-34	82	73	-16	-41
Cc1noc(C)c1S(=O)(=O)N(C)C[C@@H]1OCCCC[C@@H](C)Oc2ccc(NS(=O)(=O)c3ccc(F)cc3)cc2C(=O)N([C@@H](C)CO)C[C@H]1C	-8	68	-7	.	.	.	.
C/C=C/c1ccc([C@@H]2[C@H]3CN(S(=O)(=O)c4ccccc4)CCCCN3[C@H]2CO)cc1	-7	84	1	.	.	.	.
CC(C)CC#Cc1ccc2c(c1)O[C@H](CN(C)Cc1ccc(F)cc1)[C@@H](C)CN([C@H](C)CO)S2(=O)=O	9	49	-45	.	.	.	.
C/C=C/c1cnc2c(c1)C(=O)N([C@@H](C)CO)C[C@@H](C)[C@H](CN(C)C(=O)Cc1ccccc1)O2	-3	27	34	.	.	.	.
CO[C@H]1CN(C)C(=O)c2ccc(NC(=O)Cc3ccccc3)cc2OC[C@@H](C)N(C)C[C@H]1C	3	-38	18	.	.	.	.
COc1ccc(NC(=O)Nc2ccc3c(c2)C(=O)N([C@@H](C)CO)C[C@H](C)[C@H](CN(C)C(=O)Nc2ccc(OC)cc2)OCCCC[C@H](C)O3)cc1	.	49	1	.	.	.	.
CC(=O)N(C)C[C@@H]1Oc2cc(-c3ccncc3)ccc2S(=O)(=O)N([C@H](C)CO)C[C@@H]1C	-2	38	-4	.	.	.	.
C[C@@H]1CN([C@@H](C)CO)C(=O)c2cc(NC(=O)Nc3ccc(F)cc3)ccc2O[C@@H](C)CCCCO[C@H]1CN(C)Cc1ccncc1	5	47	-15	.	.	.	.
C[C@@H]1CN([C@H](C)CO)C(=O)c2cc(C#CCc3ccccc3)cnc2O[C@H]1CN(C)Cc1cccc(F)c1	.	72	-60	.	.	.	.
COc1ccccc1NC(=O)N1CCCCN2[C@H](C1)[C@H](c1ccc(-c3cccc(C#N)c3)cc1)[C@@H]2CO	7	82	11	.	.	.	.
CS(=O)(=O)N1[C@@H](C#N)[C@@H](c2ccc(C#CC3CCCCC3)cc2)[C@@H]1CO	9	74	1	.	.	.	.
O=C(C[C@H]1C[C@H]2c3cc(NS(=O)(=O)c4ccccc4)ccc3O[C@H]2[C@@H](CO)O1)N1CCCCC1	-3	39	-8	.	.	.	.
Cc1cccc(-c2ccc([C@@H]3[C@H](CO)N4CCCCN(S(=O)(=O)c5cccs5)C[C@@H]34)cc2)c1	40	103*	-28	106*	64	47*	102*
CNC[C@@H]1OCCCC[C@@H](C)Oc2ccc(NS(=O)(=O)c3c(C)noc3C)cc2C(=O)N([C@@H](C)CO)C[C@H]1C	0	-13	30	.	.	.	.
CCNC(=O)[C@@H]1[C@@H](CO)[C@@H]2Cn3c(ccc(-c4ccc(OC)cc4)c3=O)[C@@H]2N1Cc1ccccc1	1	100*	-21	6	-25	-13	0
C[C@@H]1CCCCO[C@@H](CN(C)Cc2ccccc2)[C@H](C)CN([C@@H](C)CO)C(=O)c2cc(NC(=O)Nc3cccc4ccccc34)ccc2O1	26	107*	-8	103*	104*	6	106*
C[C@H]1CN([C@@H](C)CO)C(=O)c2cc(NC(=O)C3CCCCC3)ccc2O[C@@H]1CN(C)Cc1ccc(C(F)(F)F)cc1	-4	92*	15	92	38	-3	22
O=C(c1ccc2c(c1)OCO2)N1CCCCN2[C@H](CO)[C@@H](c3ccc(-c4ccccc4)cc3)[C@H]2C1	-1	102*	0	86	55	28	68*
O=C(C[C@H]1C[C@H]2c3cc(NC(=O)c4cccnc4)ccc3O[C@H]2[C@H](CO)O1)NCc1ccccc1	.	16	2	.	.	.	.
C[C@@H]1CN([C@H](C)CO)C(=O)Cc2cc(N(C)C)ccc2O[C@H]1CN(C)Cc1ccc(Cl)c(Cl)c1	.	58	13	.	.	.	.
SMILES	C diff growth	T cruzi growth-1	Pf Dd2 inh	T cruzi growth-2	T cruzi growth-3	NIH3T3 tox	NIH3T3 tox 2
C[C@@H]1CN([C@H](C)CO)C(=O)c2cccc(NS(=O)(=O)c3ccc(F)cc3)c2O[C@@H]1CN(C)CC1CCCCC1	0	.	-7	.	.	.	.
Cc1cccc(S(=O)(=O)N2CCCCN3[C@H](CO)[C@H](c4ccc(C#CC(C)C)cc4)[C@H]3C2)c1	-2	69	-73	.	.	.	.
O=C(C[C@H]1C[C@@H]2c3cc(NC(=O)Nc4ccc(C(F)(F)F)cc4)ccc3O[C@@H]2[C@@H](CO)O1)NCc1cc(F)ccc1F	14	156*	-17	81	11	9	-4
C[C@H]1CCCCO[C@@H](CN(C)C(=O)Nc2ccc3c(c2)OCO3)[C@@H](C)CN([C@@H](C)CO)C(=O)c2cc(NC(=O)Nc3ccccc3)ccc2O1	-9	117*	-3	111*	6	-15	-2
C[C@@H]1CN([C@H](C)CO)C(=O)c2cc(NS(=O)(=O)c3cn(C)cn3)ccc2O[C@@H](C)CCCCO[C@@H]1CN(C)S(=O)(=O)c1ccc(F)cc1	7	-17	3	.	.	.	.
C[C@@H]1CCCCO[C@@H](CN(C)C(=O)Nc2ccccc2)[C@@H](C)CN([C@H](C)CO)C(=O)c2cc(NC(=O)Cc3ccccc3)ccc2O1	.	6	-19	.	.	.	.
N#Cc1cccc(-c2ccc([C@H]3[C@@H](CO)N4CCCCN(C(=O)Nc5ccccc5)C[C@@H]34)cc2)c1	7	111*	22	108*	71	21	16
C[C@H]1CN([C@@H](C)CO)S(=O)(=O)c2ccc(C#CC3CC3)cc2O[C@@H]1CN(C)Cc1ccccn1	-11	109*	-46	91	71	27	80*
CCc1cnc(N2[C@H](C#N)[C@@H](c3ccc(C4=CCCCC4)cc3)[C@@H]2CO)s1	13	86	-20	.	.	.	.
Cc1cc(C(=O)Nc2cccc3c2O[C@H](CN(C)S(=O)(=O)c2c(C)noc2C)[C@H](C)CN([C@H](C)CO)C3=O)n(C)n1	-4	73	25	.	.	.	.
O=C(C1CCOCC1)N1CC[C@H]2[C@H](CO)Nc3ccc(-c4cccc(F)c4)cc3[C@H]21	-6	72	-12	.	.	.	.
